Source: PubChem
KCNH2 3.1 inh = qHTS for Inhibitors of KCHN2 3.1: Mutant qHTS; activity change, % (tested at about 1.8 µM); hit rate 0.95% among 340,000; U2OS KCNH2 3.1, thallium flux FluxOr; hits give low values;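 active = maximum activity change below -70%; inconclusive = maximum activity change from -70% to -50%; inactive = maximum activity change above -50%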;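 note: thallium influx rate constant from kinetic fluorescence after stimulation buffer; % is set by controls: 0 for no effect and ±100 for the full control effect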
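Thallium flux via FluxOr fluorescence (Red40 quencher, 45 min loading) in U2OS cells virally expressing the KCNH2 3.1 isoform (1.77 x 10^8 /mL virus, overnight at 37 C). Rate constants from 2-min kinetic reads post-stimulation, normalised to positive and negative controls.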
SW480 rereplic = A quantitative high throughput screen for small molecules that induce DNA re-replication in SW480 colon adenocarcinoma cells; SW480 DNA re-replication, Hoechst DNA content imaging, 48 h; hit rate 1.8% among 340,000; Potency, µM (doses to about 46.1 µM), inactives show top-dose re-replication activation, actives largely listed as activators; AID 624297, 2012; note: potency is the fitted concentration of half-maximal effect; % of control where 0% means no effect; nearly all actives have a fitted effect of over 55% in size
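Per well, 250 cells were exposed to pinned compound for 48 hr. Nuclear DNA was visualised with Hoechst (40 min, 37 C) and total object intensity recorded by fluorescence scanning.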
KB-3-1 tox = qHTS assay for MDR1-selective chemotherapeutics: Primary screen using the parental adenocarcinoma cell KB-3-1. KB-3-1 viability, CellTiter-Glo ATP luminescence, 72 h. Potency, µM (highest dose often 46.1 µM), usual class: cytotoxic. hit rate 1.4% among 400,000. AID 1347075, 2019; note: potency is the fitted concentration of half-maximal effect; % is set by controls: 0 for no effect and ±100 for the full control effect; nearly all actives have a fitted effect of over 60% in size
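72 h, 37 °C compound treatment of KB-3-1 parental cells; CellTiter-Glo added, 10 min, luminescence read. Data corrected against DMSO-only plates and normalized before curve fitting.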
KCNH2 WT inh = qHTS for Inhibitors of KCHN2 3.1: Wildtype qHTS. U2OS, BacMam KCNH2, thallium flux FluxOr; hits give low values. activity change, % at 1.84 µM. hit rate 0.37% among 340,000. AID 720551, 2013;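 active = maximum activity change below -70%; inconclusive = maximum activity change between -70% and -50%; inactive = maximum activity change above -50%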; note: % is set by controls: 0 for no effect and ±100 for the full control effect
Target sequence (Q12809 whole entry, looked up): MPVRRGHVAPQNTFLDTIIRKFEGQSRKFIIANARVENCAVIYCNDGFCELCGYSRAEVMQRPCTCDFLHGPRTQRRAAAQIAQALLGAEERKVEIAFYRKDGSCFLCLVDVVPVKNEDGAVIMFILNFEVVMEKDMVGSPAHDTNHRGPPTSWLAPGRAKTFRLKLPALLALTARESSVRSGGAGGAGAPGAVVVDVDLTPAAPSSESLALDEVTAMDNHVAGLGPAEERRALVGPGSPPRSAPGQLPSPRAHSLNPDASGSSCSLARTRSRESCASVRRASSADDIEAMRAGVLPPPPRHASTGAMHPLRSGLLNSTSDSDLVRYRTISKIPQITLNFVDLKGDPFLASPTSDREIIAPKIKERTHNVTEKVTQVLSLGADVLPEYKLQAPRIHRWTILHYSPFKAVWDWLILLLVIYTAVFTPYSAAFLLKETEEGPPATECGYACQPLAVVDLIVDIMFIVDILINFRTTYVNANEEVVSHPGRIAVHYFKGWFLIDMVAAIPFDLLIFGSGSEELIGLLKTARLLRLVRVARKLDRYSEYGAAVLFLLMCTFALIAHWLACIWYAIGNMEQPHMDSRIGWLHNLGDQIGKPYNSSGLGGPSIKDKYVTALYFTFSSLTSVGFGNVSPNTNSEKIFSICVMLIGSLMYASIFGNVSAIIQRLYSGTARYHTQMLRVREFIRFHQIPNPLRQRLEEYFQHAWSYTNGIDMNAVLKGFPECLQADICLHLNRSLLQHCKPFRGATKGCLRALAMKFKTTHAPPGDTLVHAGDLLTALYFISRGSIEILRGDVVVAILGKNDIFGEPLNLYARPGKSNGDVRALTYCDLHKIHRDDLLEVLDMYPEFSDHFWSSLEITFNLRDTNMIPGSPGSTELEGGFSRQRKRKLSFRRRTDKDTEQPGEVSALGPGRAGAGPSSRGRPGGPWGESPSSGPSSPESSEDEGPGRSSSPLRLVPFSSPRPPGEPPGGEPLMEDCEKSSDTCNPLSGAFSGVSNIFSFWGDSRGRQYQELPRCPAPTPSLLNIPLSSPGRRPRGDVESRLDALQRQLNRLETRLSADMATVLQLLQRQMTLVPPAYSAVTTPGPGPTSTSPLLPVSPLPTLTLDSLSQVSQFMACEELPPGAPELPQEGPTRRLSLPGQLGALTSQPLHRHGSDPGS
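U2OS cells were transduced with wild-type KCNH2 virus (2.03 x 10^8 / mL) for 4 h at room temperature, then cultured overnight at 37 C. Thallium flux was read with FluxOr dye. Rate constants were normalized to DMSO controls.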
MCF10A rereplic = A quantitative high throughput screen for small molecules that induce DNA re-replication in MCF 10a normal breast cells; MCF 10A DNA re-replication, Hoechst nuclear intensity, 48 h; Potency, µM (highest dose often 46.1 µM), inactives show at the top dose activity, positive = re-replication, actives largely listed as activators; hit rate 2.9% among 350,000; note: potency is the fitted concentration of half-maximal effect; % of control where 0% means no effect; nearly all actives have a fitted effect of over 50% in size
KB-V1 MDR tox = qHTS assay for MDR1-selective chemotherapeutics: Primary screen using the drug-selected MDR subline cells KB-V1 | KB-V1 MDR cells viability, CellTiter-Glo, 72 h | Potency, µM (highest dose often 46.1 µM), usual class: cytotoxic | hit rate 3.4% among 400,000 | AID 1347076, 2019; note: potency is the fitted concentration of half-maximal effect; % is set by controls: 0 for no effect and ±100 for the full control effect; nearly all actives have a fitted effect of over 60% in size
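Following 72 h at 37 degrees C with compound, KB-V1 cell viability was read by CellTiter-Glo luminescence, medium being phenol-red-free DMEM plus 10% FBS; concentration-response parameters came from normalized, curve-fitted qHTS data.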
* marks the source's active call; other numbers are inactive results; i = inactive; ? = inconclusive; . = no result given; ! = a repeat was not active; [ ] = dose if it differs, or a comment. The list is not random: actives were taken first. Their share in the collection is about 7.6%. Unless noted, calls come from the whole dose curve; as a rule, active = well fitted curve in the direction sought with a large enough effect; inconclusive = small, poorly fitted or top-dose-only effect, or another doubt; inactive = no such curve, though single readings can be large; an effect the other way counts as inactive or inconclusive.

SMILES	KCNH2 3.1 inh	SW480 rereplic	KB-3-1 tox	KCNH2 WT inh	MCF10A rereplic	KB-V1 MDR tox
COc1cc(/C=N/O)c(Br)cc1OCC(=O)Nc1ccccc1C	-15	?	i	-7	-52%	8.2µM*
C[C@]12c3[nH]c4ccccc4c3CCN1C(=O)C(CC(=O)NCCc1ccccn1)C[C@@H]2C(=O)N1CCCCC1 (some centres not stated)	1	-40%	i	-4	-9%	i
COc1ccccc1CNS(=O)(=O)c1ccc(-n2cnnn2)c(C)c1	7	-11%	i	7	-1%	i
COc1cc(C(=O)NCc2cccc3ccccc23)cc(Cl)c1OC	-8	15%	i	3	?	18µM*
O=C1CCC(C(=O)OCC(=O)N2N=C3/C(=C\c4ccccc4)CCCC3C2c2ccccc2)N1 (configuration not stated)	-11	14%	i	9	15%	i
COc1ccc(C2CC(c3ccc(Br)cc3)=NN2C(=O)CN2CCCC2)cc1 (configuration not stated)	-83*	-144%	i	27	0%	i
Cc1ccc(-n2c(C)cc(/C=C3/SC(=O)N(CC(=O)N4CCOCC4)C3=O)c2C)nc1	3	18µM*	i	4	2%	i
O=C(NC1CCCCC1)C(c1c(F)cccc1Cl)N(C(=O)c1csnn1)C1CC1 (configuration not stated)	-2	-2%	i	-9	13%	i
Cc1c(C(=O)Nc2cccc(Cl)c2)c2ccccn2c1CCc1ccncc1	-74*	?	i	0	7.3µM*	?
Cc1nnc(SCc2nc3ccccc3s2)n1-c1ccccc1	11	12%	i	11	9%	i
CCOC(=O)c1sc(NC(=O)CS(=O)(=O)c2ccc(C)cc2)nc1C	-7	3%	i	1	?	?
CC(OC(=O)C1CC1)C(=O)Nc1ccc([N+](=O)[O-])cc1Cl (configuration not stated)	5	-1%	i	-4	-3%	i
Clc1ccc(CSc2nnc(-c3ccccn3)n2Cc2ccco2)c(Cl)c1	-21	15%	?	25	?	10µM*
CCOc1cc(NC(=O)c2ccco2)c(OCC)cc1NC(=O)COc1ccccc1C	11	10%	15µM*	2	2.1µM*	?
COc1ccccc1N1CCN(C(=O)c2cc3c(C)nc4ccccc4c3o2)CC1	10	0%	?	-8	22%	?
CCc1ccc(C(c2ccccc2)c2c(C)[nH]c3ccccc23)s1 (configuration not stated)	.	.	?	.	.	i
O=C(C1CCC(CNc2nc(=S)[nH]c3ccccc23)CC1)N1CCN(c2ccc(F)cc2)CC1 (configuration not stated)	4	?	?	1	?	i
NNC(=O)c1cc2cc3ccccc3nc2s1	4	6%	i	.	12µM*	i
COc1ccc(S(=O)(=O)N(CCc2ccccc2)CC(=O)NCc2ccccc2)cc1	.	.	i	.	.	i
O=C(COCc1cc(-c2cccs2)on1)N1CCN(c2ccc(F)cc2)CC1	.	.	i	.	.	i
O=C(c1cccc(S(=O)(=O)N2CCN(c3ccccc3)CC2)c1)N1CCN(c2ccccc2O)CC1	-20	-231%	i	-4	-16%	i
CCN1CCCC1CNCc1ccc(OCc2ccc(Cl)nc2)c(OC)c1 (configuration not stated)	-14	23%	i	10	5.8µM*	i
COc1ccc(C(=O)Nc2ccc(S(=O)(=O)N(Cc3ccccc3)c3ccccc3)cc2)cc1	.	.	i	.	.	2.3µM*
CC1(C(=O)NC2CCCCC2)CCC(=O)N1Cc1ccc2c(c1)OCO2 (configuration not stated)	16	-78%	i	2	5%	i
O=C(NNS(=O)(=O)c1ccc(Br)cc1)NC1CCCCC1	?	-1%	i	-2	2%	i
SMILES	KCNH2 3.1 inh	SW480 rereplic	KB-3-1 tox	KCNH2 WT inh	MCF10A rereplic	KB-V1 MDR tox
Cc1[nH]c2ccccc2c1/C=N/NC(=O)c1cc(-c2ccncc2)nc2ccccc12	14	13µM*	?	3	?	i
COc1cccc(C2=NOC(C(=O)NCc3ccccc3)C2)c1 (configuration not stated)	17	?	12µM*	-1	1.6µM*	?
COc1c(C(=O)Nc2ccc3[nH]c(=O)[nH]c3c2)cc2ccccc2c1Br	10	?	i	-5	11µM*	i
Cc1ccc(N(Cc2ccccc2)C(=O)c2ccc(Cl)c(S(=O)(=O)N3CCOCC3)c2)cc1	-45	?	i	22	14%	?
O=C(N[C@H]1CC1c1ccccc1)c1ccc([N+](=O)[O-])cc1 (some centres not stated)	37	-17%	i	1	-4%	i
O=C1NC(Cc2ccc(O)cc2)c2nc3ccccc3c(=O)n2-c2ncccc21 (configuration not stated)	-24	.	i	-15	.	i
COCCOC(=O)C1=C(C)NC(C)=C(C(=O)OCCOC)C1/C=C/c1ccccc1OC	5	4%	i	-7	0%	i
Cc1ccc(CNS(=O)(=O)c2ccc(N3CCCCS3(=O)=O)cc2)cc1	.	.	?	.	.	i
Cc1cccc(/C=C/c2nc3ccccc3c(=O)[nH]2)c1	9	5.2µM*	?	-2	8.2µM*	?
C=CCN(C(=O)c1csnn1)C(C(=O)NCc1ccccc1)c1cccs1 (configuration not stated)	16	-18%	i	1	-20%	i
CNCc1c(OCc2ccc(F)cc2)ccc2ccccc12	8	1%[1.84 µM]	i	10	1%	i
O=C(COC(=O)/C=C/c1ccc(C(F)(F)F)cc1)NCC1CCCO1 (configuration not stated)	3	-1%	i	1	0%	i
COc1ccc(C2=Nn3c(nnc3-c3ccccc3Cl)SC2)cc1OC1CCOC1 (configuration not stated)	.	?	13µM*	.	?	?
COc1cc(C2C3=C(COC3=O)Oc3cc4c(cc32)OCO4)cc(OC)c1O (configuration not stated)	11	?	?	-8	?	?
O=C(NCc1ccc(Cl)cc1Cl)C1CCN(S(=O)(=O)c2ccc3c(c2)OCCCO3)CC1	-9	-255%	?	3	-3%	3.3µM*
CCC(=O)Nc1ccc(N2CCN(Cc3ccccc3)CC2)cc1	-19	-6%	i	34	8.2µM*	i
